This note sets out measurements from PubChem BioAssay AID651965 (National Center for Advancing Translational Sciences (NCATS), 2013).

About 6,400 (1.9%) of roughly 340,000 compounds were called active. Where a call stands in place of a potency, no number is given. About 4% were inconclusive and are not listed. Calls follow the shape of the dose curve; as a rule, active = well fitted falling curve with a large enough effect; inconclusive = small, poorly fitted or top-dose-only effect; inactive = no such curve, though single readings can be large or run the other way. Only a selection was taken, and actives are over-represented in it overall.
Potency is read from the fitted curve at half-maximal effect.

Sequence of ATP-dependent Clp protease proteolytic subunit (Bacillus subtilis (strain 168)) (P80244 whole entry, looked up): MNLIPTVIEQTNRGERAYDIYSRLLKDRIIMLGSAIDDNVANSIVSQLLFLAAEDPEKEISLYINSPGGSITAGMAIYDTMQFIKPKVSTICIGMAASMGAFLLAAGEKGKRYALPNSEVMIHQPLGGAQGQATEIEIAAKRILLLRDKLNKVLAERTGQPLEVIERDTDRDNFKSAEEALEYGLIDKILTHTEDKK

This test has as its target ATP-dependent Clp protease proteolytic subunit (Bacillus subtilis (strain 168)) (UniProt P80244). As to the kind of experiment: qHTS Assay for Activators of ClpP. Also: the source files actives as falling curves though it sought activators and does not explain the sign; nearly all actives have a fitted effect of over 65% in size. The note with it: purified B. subtilis ClpP, FRET peptide cleavage, 20 min; series mostly up to 57.5 µM. The method in brief:
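Purified B. subtilis ClpP, 10 microg/mL final in Tris/HCl pH8 with KCl, BSA, glycerol and Tween-20, cleaved an Abz/nitrotyrosine-quenched decapeptide. Fluorescence (ex 320, em 430) was read at 0 and 20 min at room temperature. Delta was normalized to 5.8 microM ADEP and DMSO/no-enzyme controls.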
For `COc1ccc(NC(=O)CN2CCN(S(=O)(=O)c3ccc(F)cc3)CC2)cc1Cl`, the Potency entry was “inactive”. With `Cc1ccc(O)c(CCc2ccccc2)n1`, the Potency is 28.2 µM (active). The result for `CC1(C)O[C@H]2CC(=O)OCC23[C@H]2CC[C@@]4(C)[C@H](c5ccoc5)OC(=O)[C@H]5O[C@]54[C@]2(C)C(=O)C[C@@H]13` (stereo partly drawn) reads “inactive”; that for `O[C@H]1C[C@H](c2ccc(Cl)cc2)N(Cc2cccs2)C[C@@H]1n1cc(C2CC2)nn1`, “inactive”; that for `Cc1ccc(S(=O)(=O)N2CCN(c3nc(-n4cnc5ccccc54)nc4ccccc34)CC2)cc1`, “inactive”.

`COc1ccc2oc(=O)c(C(=O)O)cc2c1`: the Potency is 20 µM (active). For the compound `NC(c1csc(NC(=O)Nc2cccc(C(F)(F)F)c2)n1)C1CCCCC1` (stereo not drawn), the Potency result is “inactive”. Regarding `O=C(Nc1ccc(-c2nc3cc(NC(=O)c4ccccc4Cl)ccc3o2)cc1)c1ccccc1Cl`, the Potency result was “inactive”.

For `CC1(C(=O)Nc2ccc3c(c2)OCCO3)CSCC(=O)N1CCOc1ccccc1` (stereo not drawn), the Potency entry was “inactive”. With `O=Cc1c(NCCCN2CCCC2=O)c2ccccc2[nH]c1=O` the entry was “inactive”.

With `CNc1cncc(-c2ccc(NS(C)(=O)=O)cc2)n1`, the Potency entry was “inactive”. The result for `O=C(COc1ncnc2ccccc12)NC(=O)NCc1ccccc1` reads “inactive”; that for `COc1ccccc1CNC(=O)c1ccc(NC(=O)N2CC(C)Sc3ccccc32)cc1` (stereo not drawn), “inactive”; that for `CCOC(=O)c1ccc(-n2c(CCC(=O)O)ccc2-c2ccccc2)cc1`, “inactive”. With `Cc1[nH]c2ccccc2c1C(=O)CN1CCCC(C)C1` (stereo not drawn) the entry was “inactive”. The result for `Cc1ccc2nc(-c3ccccc3)c(CC3CCCCC3)n2c1` reads “inactive”; that for `CCc1ccccc1OCCSc1nc(-c2cccs2)nc2cc(=O)[nH]n12`, “inactive”.

For `O=C(C(=O)N1CCC(c2ccccc2)CC1)c1ccccc1`, the Potency entry was “inactive”. Consider `Cc1cc(C(F)(F)F)nn1-c1nc(-c2ccco2)cc(C(F)(F)F)n1`, for which the Potency is 35.5 µM (active). With `CCOC(=O)c1ccn(-c2nc(-c3ccco3)cc(C(F)(F)F)n2)n1`, the Potency entry was “inactive”. On to `O=C(Cn1c(=O)n(Cc2ccccc2)c(=O)c2sc3ccccc3c21)Nc1ccccc1F`, for which the Potency is 28.2 µM (active). With `COc1cccc(OCc2cc(/C=N/NC(=O)c3nc(Cl)c(Cl)c(N)c3Cl)ccc2OC)c1` the entry was “inactive”. The result for `O=C(CSc1nnc(-c2ccoc2)o1)N1CCOCC1` reads “inactive”; that for `Cc1ccc(NC(=O)[C@H](Cc2ccccc2)NC(=O)CC[C@H]2O[C@@H](n3ccc(=O)[nH]c3=O)[C@H](O)[C@@H]2O)cc1C`, “inactive”.

On to `COc1ccc(-c2ccc3[nH]c4c(c3c2)CCN2C[C@H]3[C@H](C)ON(C)[C@H]3C[C@@H]42)cc1`, for which the Potency entry is “inactive”. With `CC(=O)Nc1cc(-c2ccc(N3CCN(C)CC3)cc2)cn2c(-c3ccc(F)cc3)cnc12` the entry was “inactive”; with `COc1ccc(C2=Nc3ccccc3NC(=O)C2N(C(=O)c2cc3ccccc3[nH]2)c2ccccc2)cc1` (stereo not drawn), “inactive”; with `Cc1cc(NC(=O)CN2CCCC(C)C2)n(-c2nc3ccccc3s2)n1` (stereo not drawn), 17.8 µM (active). With `CCOC(=O)[C@]12CCCC=C1N(Cc1ccc(Cl)cc1Cl)C(=O)[C@H](CC(=O)N1CCCCC1)C2` the entry was “inactive”. The result for `CC(=O)C1=C(O)C(=O)N(c2ccc(S(N)(=O)=O)cc2)C1c1ccccc1F` (stereo not drawn) reads 25.1 µM (active); that for `CSc1ccc(CNC(=O)C2(C)CCCN2C)cc1` (stereo not drawn), “inactive”; that for `COc1ccc(OCc2ccc(-c3nc(C#N)c(N4CCN(c5ccccc5)CC4)o3)o2)cc1`, “inactive”.

As to `C=CCn1c(-c2ccc(Cl)cc2)ccc(C#N)c1=O`, the Potency is 28.2 µM (active). With `CCOC(=O)c1cc(-c2sc(NC(=O)c3ccccc3)nc2C)n(CCO)n1` the entry was “inactive”; with `CC(C)c1ccc(OCC(O)CN2CCN(c3ccccn3)CC2)cc1` (stereo not drawn), “inactive”. With `COc1ccccc1N1CCN(CCCCOc2ccc(F)cc2)CC1` the entry was “inactive”; with `Cc1cc(Br)cn2c(Cc3ccsc3)c(-c3ccc(C#N)cc3)nc12`, “inactive”; with `CCC(C(=O)NCc1cccnc1)n1nc(C)c2sc3ccccc3c2c1=O` (stereo not drawn), “inactive”.

As to `COc1cc2cc(CN(CCN3CCCC3)C(=O)Nc3ccccc3Cl)c(=O)[nH]c2cc1OC`, the Potency is 3.16 µM (active). With `COc1ccc(CCc2nc(-c3cccs3)no2)cc1` the entry was “inactive”; with `COc1ccc(OCCCn2c(C)nc3cc(C)c(C)cc32)cc1`, “inactive”; with `CCC(=O)N1CCCC1(C)C(=O)Nc1ccc2c(c1)CCN2C(C)=O` (stereo not drawn), “inactive”.

For the compound `O=C(CN1CCCC1)Nc1sc2c(c1C(=O)Nc1ccccc1)CCCC2`, the Potency was 28.2 µM (active). With `CN(C)c1cccc2ccccc12` the entry was “inactive”; with `CC1(C)OC(=O)C2=C(C[C@@H](C3CCCC3)O[C@@H]2c2ccc(Cl)cc2)O1`, “inactive”.

As to `Cc1ccc(-n2ncc3c(N4CCC(C(N)=O)CC4)ncnc32)cc1`, the Potency entry was “inactive”. The result for `CCOc1ccc(NS(=O)(=O)c2ccc(C(=O)NC3CCN(Cc4ccccc4)CC3)cc2)cc1` reads 28.2 µM (active); that for `CCc1nc(N2CCN(C(C)=O)CC2)c2c3c(sc2n1)CCCC3`, “inactive”; that for `CCOC(=O)c1ccc(NC(=O)c2cc(=O)[nH]c3ccccc23)cc1`, “inactive”. The result for `CCOC(=O)c1cc(C)nc(S(C)(=O)=O)c1C#N` reads “inactive”. Consider `c1ccc(-c2[nH]ncc2-c2nc3ccccc3[nH]2)cc1`, for which the Potency was 25.1 µM (active). As to `COC(=O)c1ccc(OCC(=O)NC(C)(C)C)cc1`, the Potency entry is “inactive”.

As to `CCOC(=O)[C@]12CCCC=C1N(Cc1ccc3c(c1)OCO3)C(=O)[C@H](CC(=O)NCc1cccs1)C2`, the Potency entry is “inactive”.

For the compound `COc1ccc(CCNc2nc(-c3ccc(Cl)cc3)cc(C(F)(F)F)n2)cc1OC`, the Potency entry is “inactive”.

For `O=C1c2cccc(OCC(=O)N3N=C(c4cccs4)CC3c3ccc(F)cc3)c2CCN1Cc1ccccc1` (stereo not drawn), the Potency was 15.8 µM (active).

Regarding `CCC(=O)N(CCc1ccccc1)Cc1cc2cc(C)ccc2[nH]c1=O`, the Potency result was “inactive”.

For `CC(C)n1c(CN2CCN(Cc3ccccc3)CC2)nc2ccccc21`, the Potency entry was “inactive”. For the compound `COc1ccc(CCNC(=O)c2nn(C)c3c2CSc2ccccc2-3)cc1OC`, the Potency result was “inactive”. With `COc1ccc(CCNC(=O)c2ccc3c(c2)sc2nc(-c4ccc(C)cc4)cn23)cc1OC`, the Potency is 3.16 µM (active). With `Cc1ccc(-c2cc(C(=O)NC3CCN(Cc4ccccc4)CC3)c3ccccc3n2)cc1` the entry was “inactive”; with `COCc1cccc(-c2csc(C(O)c3ccc(F)cc3)n2)c1` (stereo not drawn), “inactive”; with `CCC(CC)C(C(=O)NC1CCCC1)N1CCN(c2cc(C)nc3ccccc23)CC1` (stereo not drawn), “inactive”. With `CCc1nc2ccc(C(=O)N3CCN(S(=O)(=O)CC)CC3)cn2c1N(C=O)CCC(C)C` the entry was “inactive”; with `COc1ccc2c(c1)C(C)=CC(C)(C)N2C(=O)Nc1ccccc1`, 28.2 µM (active); with `O=C(NCCOc1ccccc1)N1[C@H]2CC[C@@H]1C=C(c1ccc(F)cc1OCc1ccccc1)C2`, “inactive”. Regarding `O=C(Nc1cccc(-c2nc3ncccc3o2)c1)c1ccco1`, the Potency result was “inactive”. With `COc1ccc(C(C)C)cc1-c1ccc2nncn2c1` the entry was “inactive”; with `Cc1cc(NC(=O)CCN2CCN(Cc3ccccc3)CC2)ccc1Br`, “inactive”. `O=S(=O)(c1cccc(C(F)(F)F)c1)N1c2ccccc2-n2cccc2C1c1cccnc1` (stereo not drawn): the Potency result was “inactive”. As to `COCCn1c(C)cc(C(=O)COC(=O)CNC(=O)c2ccco2)c1C`, the Potency result is “inactive”. With `O=C(Nc1ccc(Cl)cc1)c1csc([C@H]2C[C@H](O)[C@@H](CO)O2)n1` the entry was “inactive”. Consider `Cc1ccc(C)c(OCCC(=O)OCC(=O)c2ccc3c(c2)NC(=O)CO3)c1`, for which the Potency result was “inactive”. In the case of `Cc1cc(NC(C)C)n2c(nc3ccccc32)c1C#N`, the Potency entry was “inactive”.

Turning to `COC(=O)C1=CN(c2c(C)cc(C)cc2C)C(N)=C(C#N)C1c1cccc(F)c1` (stereo not drawn), the Potency result is “inactive”. For `COc1ccc(NC(=O)c2ccco2)cc1NC(=O)COc1ccc(C)c(C)c1`, the Potency entry was “inactive”. Regarding `Cc1cc(C)cc(C(=O)NCCN2CCOCC2)c1`, the Potency result is “inactive”. With `O=C(CSCc1cccs1)N1CCCC1` the entry was “inactive”; with `Cc1nc2ccc(NC(=O)N3CCC(c4ccccc4)C3)cc2nc1C` (stereo not drawn), 10 µM (active). On to `COCCNc1nc(-n2nc(C)cc2C)nc2sc3c(c12)CCCC3`, for which the Potency was 28.2 µM (active). Turning to `COc1ccc(C2=CC(c3ccccc3Cl)n3nc(-c4ccc(Cl)cc4)nc3N2)cc1` (stereo not drawn), the Potency entry was “inactive”. For `CC(=O)Nc1ccc(NC(=O)COc2ccc(-c3ccccc3)cc2)cc1`, the Potency entry is “inactive”. Consider `C[N+]1(CC(=O)c2cccs2)CCOCC1`, for which the Potency result is “inactive”.

As for `CCOc1ccc2nc(N3CCCN(C(=O)Nc4ccccc4C)CC3)c(C#N)cc2c1`, the Potency result was “inactive”.
